# Pf apPOL inh: Pf-apPOL DNA polymerase inhibition. Recombinant Pf-apPOL, molecular beacon fluorescence, 1.5 h. inhibition, % at 10 µM. 0.25% of 210,000 active. AID 1794808
# mHTT-CaM PPI inh: mHTT-calmodulin interaction abrogation. 3.6% of 190,000 active. inhibition, % at 15 µM. AlphaScreen His-mHTT/GST-CaM binding, luminescence. AID 1671202. P42858;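 also: 0% = both proteins with DMSO and 100% = one protein alone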
# * = called active by the depositor; i = inactive; nt = not tested or not shown; + = active, no number; ! = not active in a repeat. Hits are enriched below; roughly 3.5% of the tested compounds scored in any of these assays. Rule as the data show it: active = inhibition above about 50%; inactive = the rest.
SMILES,Pf apPOL inh,mHTT-CaM PPI inh
CCC(=O)N1CC(C(=O)NCc2ccccn2)C(c2cccc(F)c2)C1 (centres undefined),-4,8
OC(CN1CCCCC1)Cn1c2ccc(Br)cc2c2cc(Br)ccc21 (centres undefined),-4,nt
COc1ccc(-c2noc(C3CCCN3C(=O)Nc3ccc(C)cc3)n2)cc1 (centres undefined),-2,6
Cc1ccc(F)cc1S(=O)(=O)N1CCC2(C1)NCc1ccccc1NC2=NC(C)(C)C (centres undefined),-2,70*
CC(C)Nc1nc(N2CCOCC2)nc(N2CCOCC2)n1,1,-4
CCn1c(=O)c(-c2ccc(C(=O)NC(C)(C)C)cc2)nc2ccccc21,-1,0
NC(=O)c1ccccc1NC(=O)c1ccccc1[N+](=O)[O-],-4,2
CS(=O)(=O)N1CCc2cc(S(=O)(=O)NC3CCCC3)ccc21,-3,-3
C(=Cc1ccccc1)CN1CCN(c2c3c(nc4ncnn24)CCCC3)CC1,-5,73*
COc1cc(OC)c(OC)cc1C=C1Oc2c(ccc3c2CN(CCN2CCOCC2)CO3)C1=O,-9,30
CC(C)n1c(CC2CCN(C(=O)c3cc(-c4cccs4)[nH]n3)C2)nc2cccnc21 (centres undefined),-3,19
COCCN1C(=O)c2ccccc2C(C(=O)N(C)c2ccc(C(C)C)cc2)C1c1ccc(F)cc1 (centres undefined),-2,57*
C=CCn1c(C(=O)NCc2ccncc2)cc2sc(Br)cc21,-8,51*
O=C(c1ccncc1)N1CCc2c(nc3cc(-c4ccccc4Cl)[nH]n3c2=O)C1,2,10
CN1CCC2(CC1)N=C(c1ccccc1O)CC(c1ccc(Cl)cc1)N2 (centres undefined),-9,34
CCOc1ccc(C(=O)Nc2cc(Cl)ccc2OC)cc1Cl,2,-4
O=S1(=O)N=C(N/N=C/c2cc(Cl)ccc2O)c2ccccc21,nt,+
O=C(C=Cc1ccccc1)NC1CCCC(O)C1 (centres undefined),-2,-2
Cc1cc(-c2nc(-c3ccnn3S(=O)(=O)c3cccc(C(F)(F)F)c3)cs2)no1,3,nt
O=c1ccc(-c2ccccc2)nn1CCc1nc(-c2ccc(F)cc2)no1,-4,8
COc1cccc2sc(Nc3nc4ccc(S(C)(=O)=O)cc4s3)nc12,-252,-36
C=CCOc1ccccc1CNc1ccccc1F,3,-87
CC(C)c1ccc(OCC(=O)Nc2nc3ccccc3s2)cc1,10,2
Cc1cccc(NC(c2cccc(O)c2)c2ccc3ccc(C)nc3c2O)n1 (centres undefined),-12,89*
O=C(CSCc1ccccc1)Nc1cccc(-c2cn3cccnc3n2)c1,-6,52*
SMILES,Pf apPOL inh,mHTT-CaM PPI inh
CCOc1ccccc1/C=C1/N=C(c2ccc(Cl)cc2)OC1=O,-83,3
COc1ccc(-c2[nH]n(-c3nc4ccccc4s3)c(=O)c2C=NCc2ccccn2)cc1,-6,84*
COc1ccc(C2CC(c3ccc(Cl)c(Cl)c3)Nc3nc(N)nn32)cc1OC (centres undefined),2,29
CC(=NCCN1CCOCC1)c1c(C(F)(F)F)[nH]n(-c2nc3ccccc3s2)c1=O,-1,2
Cc1csc(NC(=O)CSc2nnc(NC(=O)CN(C)S(C)(=O)=O)s2)n1,-3,7
Cc1ccc(NC(=O)Cn2nc(N(C)C)c3ccccc3c2=O)cc1Cl,-1,80*
CCc1nnc(NC(=O)C(Sc2ccccc2)c2ccccc2)s1 (centres undefined),0,0
COc1ccccc1CNC(=O)Cc1csc(NC(=O)Nc2cccc(Cl)c2)n1,1,4
COc1cc(CN2CCN(c3ccc([N+](=O)[O-])cc3)CC2)cc(I)c1O,-7,42
Cc1ccc(S(=O)(=O)Nc2nc(-c3ccccc3)c(-c3ccccc3)o2)cc1,-6,50*
CC1=C(C#N)C(=O)N(CCCO)C(=O)/C1=C\c1ccc(-c2cc(C)c(C)cc2[N+](=O)[O-])o1,2,79*
COc1cc(O)c(C(CC(=O)N2CCN(c3ccccc3)CC2)c2ccc(N(C)C)cc2)c(OC)c1 (centres undefined),-6,74*
Cc1nc(C)c(-c2csc(Nc3cccc(C(=O)O)c3)n2)s1,5,19
CCCOc1ccc(C=Nc2ccc(S(=O)(=O)Nc3ccccn3)cc2)cc1,-5,-5
Cc1cccc(N2CCN(C(=O)c3ccc(Cl)c(Cl)c3)C(C)C2=O)c1 (centres undefined),-3,41
COc1cc(C(CCN2CCCC2)c2c(OC)cc(OC)c3ccc(=O)oc23)cc(OC)c1OC (centres undefined),-3,8
O=C1Nc2ccccc2C12Oc1ccccc1C1CC(c3ccc(Cl)cc3)=NN12 (centres undefined),-4,100*
COc1ccc(N2CCN(/C(=N/O)c3nonc3N)CC2)c([N+](=O)[O-])c1,-3,i
Oc1ccc(Nc2nc(NCc3ccco3)c3ccccc3n2)cc1,-1,53*
COc1ccccc1NC(=O)N1CCN(c2ccccc2OC)CC1,-30,-1
O=C(NCc1cccs1)C1CCCN(c2ccc(-n3cccn3)nn2)C1 (centres undefined),-6,57*
COc1nccnc1NS(=O)(=O)c1ccc(NC(=O)COc2cc(C)c(Cl)c(C)c2)cc1,9,50*
CCCC1c2cccn2CCN1C(=O)Nc1cccc(Cl)c1C (centres undefined),-9,0
O=C(Nc1nc(-c2ccccn2)cs1)c1ccc(N2C(=O)CCC2=O)cc1,-6,100*
O=C(c1csc(-c2ccncc2)n1)N1CCN(c2ccccc2)CC1,-3,7
SMILES,Pf apPOL inh,mHTT-CaM PPI inh
Oc1ccc(N=Cc2ccc(Br)cc2)cc1,-8,64*
Cc1ccc(C)c(CNC(=O)c2cn3c(n2)CN(CC(C)C)CC3)c1,0,20
CCN(Cc1ccccc1)C(=O)CN(C)S(=O)(=O)c1ccc2[nH]c3c(c2c1)CCCC3,-3,65*
O=C1C(=Cc2ccc(-c3ccccc3)cc2)Oc2c1ccc(O)c2CN1CCN(CCO)CC1,2,24
O=C1c2ccc(-c3nc4ccc(Br)cc4c(=O)o3)cc2C(=O)N1CC1CCCO1 (centres undefined),5,-1
Cc1cc(C)n(-c2nc(N3CCOCC3)nc(C)c2[N+](=O)[O-])n1,69*!,-1
O=C(NC1CCCC1)C1CCCN(c2cnn(Cc3ccccc3)c(=O)c2)C1 (centres undefined),-8,3
O=C(Nc1ccccc1)c1ccccc1,-7,nt
Cn1ncc(N2CCCC(C(=O)NCc3cccs3)C2)cc1=O (centres undefined),-7,0
O=C(NC(Nc1ccccc1Cl)C(Cl)(Cl)Cl)c1cccc([N+](=O)[O-])c1 (centres undefined),-4,74*
N#CC1=C(SCC(N)=O)NC(=O)CC1c1ccc(Cl)cc1Cl (centres undefined),0,4
Cc1cc(S(=O)(=O)N2CCC3(C2)C(=O)Nc2ccccc23)ccc1F (centres undefined),8,96*
CC(Oc1ccc2c(c1)OC(=Cc1ccccc1Cl)C2=O)C(=O)O (centres undefined),-3,4
O=C(CSC1=NCCS1)NCCSCc1ccco1,-3,nt
COc1cccc(Nc2ncc3c(n2)CCN(Cc2ccc(OC(C)C)cc2)C3)c1,-1,51*
N#Cc1cccc(NC(=O)CSc2nc3c(c(=O)[nH]2)CN(Cc2ccccc2)CC3)c1,-6,54*
COc1ccc(/C=C/c2nc(N)nc(-c3ccccc3O)n2)cc1,-5,32

# Source: PubChem BioAssay
